The source of these data is PubChem BioAssay.

For assay [1], the system named is Plasmodium falciparum Sir2 (PF13_0152, Sir2A). The assay is described as follows: Plasmodium falciparum Sir2A binding compounds – biochemical, small-molecule microarray, 635 nm fluorescence, primary screen (AID 1098).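 Note: score merges spot fluorescence intensity with its signal-to-noise ratio.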 The following applies: fluorescence 635 nm, higher = more signal.
Assay [2] can be described thus: probe aDKK1 binding to arrayed compounds – biochemical, biotinylated probe, 635/667 nm fluorescence, primary screen (AID 1099).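 Note: score merges 667nm spot fluorescence with signal to noise across triplicate slides; reference of the scale not given here.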 As to conditions: small-molecule microarray, higher = more signal.
The nature of assay [3]: probe aCHRDL2 binding to arrayed compounds – biochemical, biotinylated probe, 635/667 nm fluorescence, primary screen (AID 1100). The following applies: small-molecule microarray, higher = more signal.
Assay [4] in a line: change in splice reporter luminescence, either direction, cell-based, HEK293, spliceosome inhibition project, primary screen (AID 1101).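 Note: HEK293 cells carrying a splicing-competent luciferase reporter gene; test concentration not given here.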 The following applies: HEK293 splicing luciferase reporter, 24 h, higher = more signal, called active from +8 up or from −8 down. In general terms: Reporter assays use an easily measured gene product as a stand-in for the process of interest.
The target of assay [5] is Fibroblast growth factor 10 (Homo sapiens) (UniProt O15520). The assay is described as follows: compounds binding fibroblast growth factor 10 – biochemical, small-molecule microarray, 635 nm fluorescence, primary screen (AID 1102). As to conditions: FGF10 binding, fluorescence 635 nm, higher = more signal.
Fibroblast growth factor 10 (Homo sapiens), sequence (O15520 whole entry, looked up): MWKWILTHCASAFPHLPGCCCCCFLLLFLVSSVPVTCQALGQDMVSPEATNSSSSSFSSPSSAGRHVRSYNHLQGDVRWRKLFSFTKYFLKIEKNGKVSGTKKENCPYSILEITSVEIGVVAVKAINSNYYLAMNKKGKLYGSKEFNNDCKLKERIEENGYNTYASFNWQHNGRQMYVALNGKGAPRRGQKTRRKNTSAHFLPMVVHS
Assay [6] concerns glycogen synthase kinase-3 (GSK3A per assay name; protocol says GSK3B). Description: compounds binding glycogen synthase kinase-3 – biochemical, small-molecule microarray, 635 nm fluorescence, GSK3A, primary screen (AID 1103). Note: the record names both GSK3A and GSK3B. The following applies: fluorescence 635 nm, higher = more signal.
Assay [7] has as its target Epidermal growth factor receptor (Homo sapiens) (UniProt P00533). Description: compounds binding epidermal growth factor receptor – biochemical, small-molecule microarray, 635 nm fluorescence, primary screen (AID 1104).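 Note: score merges 667 nm emission intensity with spot signal to noise over triplicate slides.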 As to conditions: EGFR binding, higher = more signal.
The target in assay [8] is Follistatin-related protein 3 (Homo sapiens) (UniProt O95633). Description: compounds binding follistatin-related protein 3 – biochemical, small-molecule microarray, 635 nm fluorescence, primary screen (AID 1105).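 Note: score merges emission near 667 nm and signal to noise per printed spot across three slides.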 The following applies: FSTL3 binding, higher = more signal.
Follistatin-related protein 3 (Homo sapiens), sequence (O95633 whole entry, looked up): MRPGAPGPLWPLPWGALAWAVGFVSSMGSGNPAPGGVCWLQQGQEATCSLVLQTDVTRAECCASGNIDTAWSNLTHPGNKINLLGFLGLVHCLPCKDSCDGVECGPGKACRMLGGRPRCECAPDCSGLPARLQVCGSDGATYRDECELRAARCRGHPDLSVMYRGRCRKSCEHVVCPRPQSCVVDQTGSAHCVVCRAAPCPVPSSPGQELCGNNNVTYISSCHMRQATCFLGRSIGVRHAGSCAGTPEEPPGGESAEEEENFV
Assay [9] addresses Dickkopf-related protein 1 (Homo sapiens) (UniProt O94907). The assay is described as follows: small molecules binding DKK1 protein – biochemical, small-molecule microarray, 635 nm fluorescence scan, primary screen (AID 1106).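 Note: score merges emission near 667 nm with signal to noise over three replicate slides.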 The following applies: higher = more signal.
Assay [10] deals with Inhibin beta A chain (activin A). The assay is described as follows: small molecules binding activin A – biochemical, small-molecule microarray, 635 nm fluorescence scan, primary screen (AID 1107).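 Note: mouse activin A protein probed at 4.33 µg/mL on printed slides; score merges bound-protein fluorescence near 667 nm with spot signal-to-noise.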 As to conditions: INHBA, higher = more signal.

Active and inactive are the calls of the source.

Dickkopf-related protein 1 (Homo sapiens), sequence (O94907 whole entry, looked up): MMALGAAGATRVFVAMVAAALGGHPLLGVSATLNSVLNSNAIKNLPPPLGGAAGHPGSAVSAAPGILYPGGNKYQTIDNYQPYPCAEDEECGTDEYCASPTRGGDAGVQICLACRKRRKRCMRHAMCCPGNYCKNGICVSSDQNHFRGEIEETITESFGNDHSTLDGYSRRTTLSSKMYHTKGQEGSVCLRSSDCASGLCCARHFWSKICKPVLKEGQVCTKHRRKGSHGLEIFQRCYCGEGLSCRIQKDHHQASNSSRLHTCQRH
Epidermal growth factor receptor (Homo sapiens), sequence (P00533 whole entry, looked up): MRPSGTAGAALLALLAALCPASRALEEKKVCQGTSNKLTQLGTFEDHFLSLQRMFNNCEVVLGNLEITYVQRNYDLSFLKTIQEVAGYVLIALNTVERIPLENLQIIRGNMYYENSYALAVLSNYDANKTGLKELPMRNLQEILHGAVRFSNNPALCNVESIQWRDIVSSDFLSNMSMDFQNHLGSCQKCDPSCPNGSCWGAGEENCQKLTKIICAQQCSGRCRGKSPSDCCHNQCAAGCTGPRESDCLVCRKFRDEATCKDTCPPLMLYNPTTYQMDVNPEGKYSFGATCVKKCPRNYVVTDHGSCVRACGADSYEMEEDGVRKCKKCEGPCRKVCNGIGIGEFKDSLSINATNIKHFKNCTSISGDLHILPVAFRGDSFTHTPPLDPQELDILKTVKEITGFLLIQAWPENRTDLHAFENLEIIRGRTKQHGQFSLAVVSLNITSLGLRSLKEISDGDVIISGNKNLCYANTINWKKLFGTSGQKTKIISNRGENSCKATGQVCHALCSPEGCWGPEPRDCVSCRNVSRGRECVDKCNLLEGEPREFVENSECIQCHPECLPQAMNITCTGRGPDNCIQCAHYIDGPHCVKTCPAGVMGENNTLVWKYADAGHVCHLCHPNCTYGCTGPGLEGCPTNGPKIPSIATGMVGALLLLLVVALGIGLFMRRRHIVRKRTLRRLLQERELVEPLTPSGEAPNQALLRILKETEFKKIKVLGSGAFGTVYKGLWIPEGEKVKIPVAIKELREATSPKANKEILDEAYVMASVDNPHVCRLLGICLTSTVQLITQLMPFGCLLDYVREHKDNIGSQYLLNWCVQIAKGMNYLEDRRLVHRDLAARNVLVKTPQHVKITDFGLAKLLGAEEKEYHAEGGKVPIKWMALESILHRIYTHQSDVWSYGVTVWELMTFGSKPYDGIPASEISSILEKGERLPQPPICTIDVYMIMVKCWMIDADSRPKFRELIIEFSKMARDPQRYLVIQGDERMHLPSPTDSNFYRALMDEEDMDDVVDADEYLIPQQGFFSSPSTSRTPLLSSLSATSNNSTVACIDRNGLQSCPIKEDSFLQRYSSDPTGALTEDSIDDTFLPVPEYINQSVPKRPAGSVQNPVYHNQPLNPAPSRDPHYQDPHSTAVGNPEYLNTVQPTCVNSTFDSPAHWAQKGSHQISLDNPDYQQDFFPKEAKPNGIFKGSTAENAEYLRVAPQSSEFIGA

As to `COC(=O)c1ccc(C(O)C2C=CC3C(=O)N(c4ccccc4)C(=O)C3N2Nc2ccc(C#N)cc2)o1` (stereo not given), the composite z-score in assay [1] amounted to 0.969; in [2], 0.51; in assay [3], 0.669; in [5], 0.989; in [6], 0.137; in [7], 0.219. The composite z-score in assay [8] was 0.311; in assay [9], -0.0752; in assay [10] it was 0.961. Also, the z-score in [4] was 1.28 (inactive).
Regarding `CCCNC(=O)[C@@H]1c2ccccc2C(=O)N(Cc2ccccc2)[C@H]1c1ccc(CO)cc1`, the composite z-score was 0.405 in assay [1]; -0.0972 in assay [2]; 0.933 in assay [3]; -0.239 in assay [5]; 0.0282 in assay [6]; -0.592 in [7]. Further, the figures for the composite z-score in [8], in [9] and in assay [10] were -0.637, -0.744 and -0.217, respectively. The z-score in assay [4] was 0.0373 (inactive).
Regarding `[N-]=[N+]=NCc1ccccc1[C@H]1OC(c2ccc(OCCCO)cc2)=N[C@@]1(CCS(=O)(=O)c1ccccc1)C(=O)N1CCOCC1`, the composite z-score in assay [1] was determined as 1.26; in assay [2], 1.19; in assay [3] it was 1.31; in assay [5], 1.17; in [6] it was 0.239; in assay [7], 0.267. Besides, the results for the composite z-score in assay [8], in assay [9] and in [10] were 1.13, -0.0445 and 1, respectively. In addition, the z-score in assay [4] was -0.0598 (inactive).
For the molecule `O=C1O[C@@H](c2ccccc2)[C@@H](c2ccccc2)N2[C@@H](c3ccc(OCCO)cc3)[C@]3(C(=O)Nc4ccccc43)[C@@H](C(=O)Nc3nc4ccccc4s3)[C@H]12`, the composite z-score in assay [1] was 1.66; in assay [2], 0.738; in assay [3], 0.478; in assay [5], 1.31; in assay [6] it was 1.07; in [7], 0.528. Also, the composite z-score in assay [8] is 1.15; in assay [9], 0.651; in [10], 0.411. In addition, the z-score in assay [4] was -0.876 (inactive).
For `Cc1ccc([C@H]2[C@H](C(=O)O)[C@H](Sc3ccccc3)[C@@H](C(C)C)N2S(=O)(=O)c2ccc(C)cc2)cc1`, the composite z-score is 0.587 in assay [1]; -0.403 in assay [2]; 0.355 in assay [3]; 0.95 in assay [5]; 1.22 in assay [6]; 0.151 in assay [7]. The composite z-score worked out at 0.905 in assay [8], 0.168 in [9] and 0.417 in [10]. The z-score in assay [4] is 0.27 (inactive).
Turning to `[N-]=[N+]=NCc1ccccc1C[C@]1(C(=O)NCCN2CCOCC2)N=C(c2ccc(OCCCO)cc2)O[C@H]1c1ccccc1N=[N+]=[N-]`, the composite z-score in assay [1] was determined as 0.8; in [2] it was 0.838; in assay [3], 1.11; in assay [5], 0.636; in assay [6], 1.15; in [7], 0.294. Also, the results for the composite z-score in assay [8], in assay [9] and in assay [10] were 0.504, -0.233 and 0.819, respectively. In assay [4], the z-score is -0.947 (inactive).
Consider `CN(C)CCCCNC(=O)[C@H]1C[C@H]2C(=O)N[C@@H](Cc3ccccc3)C(=O)N2[C@H]1c1ccc(O)cc1`, for which the composite z-score in assay [1] was 0.725; in [2] it was -0.0299; in assay [3], -0.0646; in assay [5], 1.4; in assay [6] it was 1.2; in assay [7], 0.425. The composite z-score is 1.39 in assay [8], 1.5 in [9] and -0.44 in assay [10]. In addition, the z-score in assay [4] was -1.03 (inactive).
Regarding `CC(C)(C)OC(=O)CC[C@]1(C(=O)N2CCCCC2)N=C(c2ccc(OCCCO)cc2)O[C@H]1c1ccccc1N=[N+]=[N-]`, the composite z-score in assay [1] turned out to be 0.668; in assay [2], 0.639; in assay [3] it was 0.869; in assay [5], 0.968; in [6] it was 0.736; in [7] it was 0.6. Further, the composite z-score in assay [8] is 0.81; in assay [9] it was -0.135; in [10] it was 1.34. In addition, the z-score in assay [4] is -1.37 (inactive).
For `COC(=O)[C@@]1(Cc2ccccc2)[C@H]2c3cc(C(=O)N(C)C)n(Cc4c(-c5ccccc5)noc4C)c3C[C@H]2CN1C(=O)c1ccccc1`, the composite z-score in assay [1] is 0.609; in [2] it was 0.898; in assay [3], 1.18; in [5], 0.377; in [6] it was 0.638; in [7], 0.144. For the same molecule, the values for the composite z-score in [8], in [9] and in assay [10] were 0.0261, -0.0672 and 1.22, respectively. For the same molecule, the z-score in [4] is 0.762 (inactive).
On to `CCOC(=O)C1=CC[C@@H](c2ccccc2)N(S(=O)(=O)c2ccc(C)cc2)[C@H]1C(=O)OCC`, for which the composite z-score in assay [1] is -0.0664; in assay [2] it was 0.955; in assay [3], 1.02; in assay [5] it was 0.605; in assay [6], 1.13; in assay [7] it was 0.117. Moreover, the composite z-score was 0.533 in [8], -0.249 in assay [9] and 1.04 in assay [10]. Further, the z-score in [4] is -0.287 (inactive).
As for `CC(C)(C)OC(=O)CC[C@@]1(C(=O)O)N=C(c2ccc(OCCCO)cc2)O[C@@H]1c1ccccc1N=[N+]=[N-]`, the composite z-score is 1.67 in assay [1]; 1.16 in [2]; 1.36 in assay [3]; 0.991 in [5]; 0.357 in assay [6]; -0.288 in assay [7]. For the same molecule, the composite z-score is -0.153 in [8], -0.169 in assay [9] and 1.33 in assay [10]. The z-score in assay [4] was -0.66 (inactive).
Take `CC(C)=CCCC(C)=CC(O)C1C=CC2C(=O)N(c3ccccc3)C(=O)C2N1Nc1ccccc1` (stereo not given): the composite z-score in assay [1] came out at 1.36; in assay [2] it was 1.21; in assay [3], 0.997; in assay [5], 1.05; in assay [6] it was 0.978; in assay [7] it was 0.251. Further, the composite z-score amounted to 1.38 in assay [8], 0.113 in [9] and 1.06 in [10]. Further, in assay [4], the z-score was 1.18 (inactive).
Turning to `COc1cc(C(O)C2C=CC3C(=O)N(c4ccccc4)C(=O)C3N2Nc2ccc(C#N)cc2)cc(OC)c1OC` (stereo not given), the composite z-score in assay [1] is 1.4; in assay [2] it was 1.45; in [3], 1.34; in [5] it was 1.17; in [6], 1.33; in assay [7] it was -0.209. The composite z-score is 1.25 in assay [8], -0.536 in assay [9] and 0.0506 in assay [10]. Further, the z-score in [4] was 1.22 (inactive).
On to `COc1ccc(C(=O)Nc2cccc(CN3C(=O)[C@@]4(O[C@@H](CCn5cc(CCO)nn5)[C@H]([Si](C)(C)c5ccc(OC)cc5)[C@H]4C)c4ccccc43)c2)cc1`, for which the composite z-score in assay [1] was 0.758; in [2], -0.111; in assay [3], 0.124; in assay [5], 0.997; in assay [6], 1.17; in [7], 0.558. Moreover, the figures for the composite z-score in [8], in assay [9] and in assay [10] were 1.38, 0.851 and 1.4, respectively. For the same molecule, in assay [4], the z-score is -1.16 (inactive).
